HepG2 tox: qHTS for Inhibitors of TGF-b: Cytotox Counterscreen. HepG2 CAGA-GFP viability, ATP luminescence, 18 h. Potency, µM (highest dose often 46.1 µM), inactives show at the highest dose activity change, negative = cytotoxicity, usual class: cytotoxic. 410,000 compounds, 0.76% hits. AID 588856, 2011
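CellTiter-Glo luminescence gave cytotoxicity after 18 hours at 37 degrees C. The cells were HepG2 CAGA-GFP in 1% FBS DMEM, stimulated with 500 pg/mL TGF-beta after compound addition. %Activity was normalised to no-cell wells (complete cell-killing) and DMSO (no toxicity), and curves were fitted and classified.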
HT1080-NT tox: qHTS for induction of synthetic lethality in tumor cells producing 2HG: qHTS for the HT-1080-NT fibrosarcoma cell line; HT-1080-NT fibrosarcoma viability, CellTiter-Glo ATP luminescence, 48 h; Potency, µM (highest dose often 46.1 µM), inactives show at the top dose activity, negative = less viability, usual class: cytotoxic; 360,000 compounds, 1.6% hits;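 note: NT is the 2HG producing partner of a matched IDH1 knockdown line; 0% = DMSO-treated cells and -100% = media-only wells without cells; nearly all actives have a fitted effect of over 55% in size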
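Toxicity toward the 2HG-producing NT line was scored as %Activity, normalised to DMSO and no-cell wells, from CellTiter-Glo luminescence after 48 hours' treatment.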
HT1080 IDH1KD tx: qHTS for induction of synthetic lethality in tumor cells producing 2HG: qHTS for the HT-1080-IDH1KD cell line. HT-1080 IDH1 knockdown viability, ATP luminescence, 48 h. 360,000 compounds, 2% hits. Potency, µM (top dose mostly 46.1 µM), without a hit: top-dose activity, negative = toxicity, most hits filed as cytotoxic;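 note: 0% = DMSO wells and -100% = cell-free medium wells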
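Assay cells: HT-1080 with IDH1 knockdown, 750 per well, RPMI/5% FBS. Exposure: 48 h at 37 °C following 2 h pre-incubation. Read: CellTiter-Glo luminescence; fitted concentration-response, curve class assigned.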
TGFb SMAD3 inh: qHTS for Inhibitors of TGF-b; HepG2 CAGA-GFP TGF-b/SMAD3 reporter, GFP fluorescence, 18 h; TGF-beta stimulated, 500 pg/mL final; Potency, µM (doses to about 46.1 µM), for inactives: top-dose activity, negative = inhibition, hits mostly inhibitors; 410,000 compounds, 1.2% hits; note: % is set by controls: 0 for no effect and ±100 for the full control effect; nearly all actives have a fitted effect of over 65% in size
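HEPG2 CAGA-GFP cells (1000/well, DMEM with 1% FBS) were pre-incubated 2 h at 37 degrees C, given compound by pin tool, then stimulated with TGF-beta at 500 pg/mL final for 18 h before per-cell GFP fluorescence imaging.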
KB-V1 MDR tox: qHTS assay for MDR1-selective chemotherapeutics: Primary screen using the drug-selected MDR subline cells KB-V1; KB-V1 MDR cells viability, CellTiter-Glo, 72 h; Potency, µM (titrated, usually from 46.1 µM), most hits filed as cytotoxic; 400,000 compounds, 3.4% hits; note: % is set by controls: 0 for no effect and ±100 for the full control effect; nearly all actives have a fitted effect of over 60% in size
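Cytotoxicity toward P-gp-expressing KB-V1 cells was determined as loss of CellTiter-Glo luminescence after 72 h at 37 degrees C. Compounds were tested in quantitative HTS format across a concentration range, with curves fitted to normalized data.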
KB-3-1 tox: qHTS assay for MDR1-selective chemotherapeutics: Primary screen using the parental adenocarcinoma cell KB-3-1; KB-3-1 viability, CellTiter-Glo ATP luminescence, 72 h; Potency, µM (titrated, usually from 46.1 µM), most hits filed as cytotoxic; 400,000 compounds, 1.4% hits; AID 1347075, 2019; note: % is set by controls: 0 for no effect and ±100 for the full control effect; nearly all actives have a fitted effect of over 60% in size
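Multi-concentration cytotoxicity screen in KB-3-1 cells grown in DMEM lacking phenol red with 10% FBS. After 72 h at 37 °C with compound, ATP-dependent luminescence was recorded.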
* marks the source's active call; other numbers are inactive results; i = inactive; ? = inconclusive; . = no result shown. This is a sample that favours compounds with a hit; in the whole collection about 6.6% have one here. Calls come from the whole dose curve; as a rule, active = well fitted curve in the direction sought with a large enough effect; inconclusive = small, poorly fitted or top-dose-only effect, or another doubt; inactive = no such curve, though single readings can be large; an effect the other way counts as inactive or inconclusive. Potency is the fitted concentration of half-maximal effect.

SMILES	HepG2 tox	HT1080-NT tox	HT1080 IDH1KD tx	TGFb SMAD3 inh	KB-V1 MDR tox	KB-3-1 tox
O=[N+]([O-])c1cc2cccnc2c2ncccc12	-23%	?	?	?	i	0.12µM*
O=C(c1cc2ccccc2oc1=O)N(Cc1ccco1)Cc1cccs1	-31%	6%	1%	3%	5.2µM*	i
NC(=O)C1CCN(C(=S)c2ccc(-c3ccc(Br)cc3)o2)CC1	10%	-23%	-11%	18%	i	i
CC1(C)Cc2c(sc3ncnc(NNC(=S)NCc4ccccc4)c23)CO1	-15%	?	1.8µM*	?	?	5.2µM*
COC(=O)c1[nH]c2ccccc2c1NC(=O)CN1CCCCCC1	-30%	-4%	-1%	17%	i	i
Cc1ccccc1NCC(=O)N/N=C/c1c(C)c(C(=O)c2ccc(Cl)cc2)n2ccccc12	-27%	-3%	5%	-6%	?	?
COc1ccccc1CNc1nc(-c2ccccc2CO)c2sccc2n1	-20%	-16%	-22%	-6%	i	i
CCC(C)NC(=O)CSc1nc2n[nH]c(C)c2c(=N)n1-c1cc(Cl)ccc1C (centres undefined)	-14%	.	.	?	i	i
CC(C)(C)c1nc2ccccc2c2nnc(SCC(=O)NCc3ccco3)n12	-45%	13%	2%	-10%	5.2µM*	i
Cc1ccc(C(=O)N2CCc3cc(CNC(=O)c4ccccc4F)ccc32)cc1	-17%	.	.	-21%	.	.
CCOC(=O)/C(=C/C=C/c1ccccc1)NC(=O)c1ccccc1	14%	-4%	3%	-5%	i	i
Cc1ccc(N2CC(NC(=O)c3ccc(S(=O)(=O)N4CCCC4)cc3)CC2=O)cc1C (centres undefined)	3%	.	.	-3%	.	.
O=C(N/N=C\c1cccc(Cl)c1)c1ccc(Cn2cc(Br)c([N+](=O)[O-])n2)o1	-2%	-21%	-20%	?	21µM*	?
O=C(O)c1ccc(-c2sc(Nc3ccccc3)n[n+]2-c2ccc(F)cc2)cc1	-3%	0%	-2%	-29%	i	i
CNC(=O)c1c(NC(=O)c2cc(=O)c3cc(C)c(C)cc3o2)sc2c1CCCC2	2%	.	.	5%	i	i
Brc1ccc2c(c1)C(C1=NCCN1)c1ccccc1CS2 (centres undefined)	-15%	0.82µM*	1µM*	-13%	?	?
Cc1ccccc1Nc1cc(C(=O)NC2CCC(C)CC2)c2ccccc2n1 (centres undefined)	-28%	.	.	-19%	?	i
Cc1cc2cc(C(c3nnnn3C3CCCC3)N(Cc3cccnc3)Cc3ccco3)c(=O)[nH]c2cc1C (centres undefined)	3%	?	10µM*	?	i	i
Cc1cc(C)c(S(=O)(=O)NCCc2cc3ccc(C)cc3[nH]c2=O)c(C)c1	-19%	.	.	?	i	i
O=C(Nc1ccc(SC(F)F)cc1)c1ccc2c(=O)n3c(nc2c1)CCC3	-4%	3.3µM*	-26%	-20%	i	i
COc1cccc(CNc2nc(NCC3CC3)nc3ccsc23)c1OC	-47%	23µM*	12µM*	?	?	i
COc1ccccc1C(CNc1ncnc2sc(C)c(C)c12)N(C)C (centres undefined)	1%	-10%	-2%	0%	i	i
CC1(c2nnc(-c3cccc(Cl)c3)o2)CC(c2ccc(Cl)cc2)=NO1 (centres undefined)	-10%	8%	7%	16µM*	i	i

Screening data as filed in PubChem BioAssay.
